Measured values taken from PubChem BioAssay (Tox21).
Records with an inconclusive call do not appear. Activity calls are given as the source filed them. Unless noted, calls come from the whole dose curve; as a rule, active = well fitted curve in the direction sought with a large enough effect in the repeat runs; inconclusive = weak or mixed curves; inactive = no such curve, though single readings can be large; an effect the other way counts as inactive or inconclusive.

Columns and labels:
[1] = qHTS assay to identify aromatase inhibitors - cell viability counter screen (AID 743084);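 note: cells stimulated with testosterone during compound exposure; nearly all actives have a fitted effect of over 55% in size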
[2] = target: Aryl hydrocarbon receptor (Homo sapiens) (UniProt P35869); assay: qHTS assay to identify small molecule that activate the aryl hydrocarbon receptor (AhR) signaling pathway (AID 743085);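 note: HG2L7.5c1 human HepG2 liver cells with stably integrated DRE-driven firefly reporter; series mostly up to about 70 µM; nearly all actives have a fitted effect of over 15% in size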
Chain of Aryl hydrocarbon receptor (Homo sapiens) (P35869 whole entry, looked up): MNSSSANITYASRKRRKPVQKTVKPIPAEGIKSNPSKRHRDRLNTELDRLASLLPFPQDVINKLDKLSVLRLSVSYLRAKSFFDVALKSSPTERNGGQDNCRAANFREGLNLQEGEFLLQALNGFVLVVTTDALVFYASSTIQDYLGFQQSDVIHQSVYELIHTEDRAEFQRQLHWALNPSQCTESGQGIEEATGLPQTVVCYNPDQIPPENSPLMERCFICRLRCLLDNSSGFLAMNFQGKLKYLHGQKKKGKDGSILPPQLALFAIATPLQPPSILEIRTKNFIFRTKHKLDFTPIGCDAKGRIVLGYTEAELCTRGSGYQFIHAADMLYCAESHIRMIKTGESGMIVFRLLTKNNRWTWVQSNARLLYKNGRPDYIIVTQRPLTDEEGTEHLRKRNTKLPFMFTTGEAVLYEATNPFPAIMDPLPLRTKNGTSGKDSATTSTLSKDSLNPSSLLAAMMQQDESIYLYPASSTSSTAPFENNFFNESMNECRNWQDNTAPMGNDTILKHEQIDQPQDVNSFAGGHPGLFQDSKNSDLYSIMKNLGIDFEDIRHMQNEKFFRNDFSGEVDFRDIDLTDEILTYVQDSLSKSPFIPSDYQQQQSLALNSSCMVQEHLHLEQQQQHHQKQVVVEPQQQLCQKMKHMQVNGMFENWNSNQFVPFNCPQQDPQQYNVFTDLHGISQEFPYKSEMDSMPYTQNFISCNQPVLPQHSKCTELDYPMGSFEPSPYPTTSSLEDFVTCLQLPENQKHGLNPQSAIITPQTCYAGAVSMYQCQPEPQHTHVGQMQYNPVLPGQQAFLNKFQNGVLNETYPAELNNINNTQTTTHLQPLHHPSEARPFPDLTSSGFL
Procedure, shortened: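 HepG2 cells stably carrying a 20-DRE firefly luciferase reporter (HG2L7.5c1) treated with compound for 24 hr at 37C. Luciferase read by ONE-Glo luminescence, with CellTiter-Fluor viability read first.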

[3] = qHTS assay to identify small molecule that activate the aryl hydrocarbon receptor (AhR) signaling pathway - cell viability counter screen (AID 743086);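 note: HepG2 liver cells carrying the AhR DRE luciferase reporter; series mostly up to about 70 µM; nearly all actives have a fitted effect of over 45% in size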
Procedure, shortened: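 HepG2-AhR-luc (HG2L7.5c1) cells, 4000/well, were preincubated 5 h at 37C, exposed to compound in qHTS format for 24 hr at 37C, then given CellTiter-Fluor for 30 min; viability was read as fluorescence in the reporter wells.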

[4] = target: Peroxisome proliferator-activated receptor gamma (Homo sapiens) (UniProt P37231); assay: qHTS assay to identify small molecule agonists of the peroxisome proliferator-activated receptor gamma (PPARg) signaling pathway (AID 743094; active = well fitted activation curve with a large enough effect in the signal ratio in the repeat runs, not every such curve was filed as active; the % refers to the signal ratio)
Chain of Peroxisome proliferator-activated receptor gamma (Homo sapiens) (P37231 whole entry, looked up): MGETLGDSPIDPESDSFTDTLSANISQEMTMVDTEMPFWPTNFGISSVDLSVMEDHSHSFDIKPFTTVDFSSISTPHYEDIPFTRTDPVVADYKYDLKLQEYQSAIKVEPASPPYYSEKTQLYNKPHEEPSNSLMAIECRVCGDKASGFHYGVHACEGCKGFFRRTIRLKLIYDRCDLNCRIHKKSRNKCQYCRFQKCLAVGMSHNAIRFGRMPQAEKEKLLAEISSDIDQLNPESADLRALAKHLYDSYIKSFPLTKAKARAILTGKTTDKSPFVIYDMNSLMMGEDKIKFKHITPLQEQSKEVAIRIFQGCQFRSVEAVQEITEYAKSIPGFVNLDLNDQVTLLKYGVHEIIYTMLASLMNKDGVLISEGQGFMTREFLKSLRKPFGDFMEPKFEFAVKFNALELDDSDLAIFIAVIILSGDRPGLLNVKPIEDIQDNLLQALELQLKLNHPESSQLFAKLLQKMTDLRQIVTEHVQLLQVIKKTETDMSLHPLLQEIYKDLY
Procedure, shortened: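 Fluorescence-based beta-lactamase readout in HEK293H PPARg UAS-bla cells after 17 h compound exposure (37C) and 1 h B/G FRET substrate incubation at room temperature.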

[5] = target: Peroxisome proliferator-activated receptor gamma (Homo sapiens) (UniProt P37231); assay: qHTS assay to identify small molecule antagonists of the peroxisome proliferator-activated receptor gamma (PPARg) signaling pathway (AID 743191; calls by dose curve; note: series mostly up to about 63 µM; nearly all actives have a fitted effect of over 30% in size)
Procedure, shortened: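 GeneBLAzer PPARg UAS-bla HEK293H cells carrying a UAS-driven beta-lactamase reporter were plated at 3000 cells/well, preincubated 5 h at 37C, then given compound for 17 h at 37C; LiveBLAzer B/G FRET substrate was read after 1 h at room temperature.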

[6] = qHTS assay to identify small molecule antagonists of the peroxisome proliferator-activated receptor gamma (PPARg) signaling pathway - cell viability counter screen (AID 743194); conditions: Potency: co-treated with 50 nM rosiglitazone; note: nearly all actives have a fitted effect of over 55% in size
Procedure, shortened: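 PPARg-UAS-bla HEK293H cells were plated, rested 5 h at 37 C, then treated with compounds plus rosiglitazone (50 nM final) for 17 h at 37 C; viability was then read by CellTiter-Glo luminescence after 30 min at room temperature.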

[7] = qHTS assay for small molecule agonists of the antioxidant response element (ARE) signaling pathway (AID 743202; active = well fitted activation curve with a large enough effect in the signal ratio in the repeat runs, not every such curve was filed as active; the % refers to the signal ratio)
Procedure, shortened: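 Following a 16 h, 37 C exposure of reporter HepG2 cells (ARE-driven beta-lactamase, 2,000 cells/well) to compounds, FRET substrate was applied for 2 h at room temperature and fluorescence intensity recorded.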

[8] = qHTS assay for small molecule agonists of the antioxidant response element (ARE) signaling pathway - cell viability counter screen (AID 743203; calls by dose curve; note: nearly all actives have a fitted effect of over 55% in size)
Procedure, shortened: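 Parallel cytotoxicity read-out for the ARE-bla screen: HepG2 reporter cells, 16 hrs with compounds, then CellTiter-Glo luminescence.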

[9] = qHTS assay for small molecule activators of the heat shock response signaling pathway - cell viability counter screen (AID 743209); note: nearly all actives have a fitted effect of over 50% in size
Procedure, shortened: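 To flag cytotoxic compounds, HSE-bla HeLa cells plated at 1500 cells/well were dosed for 5 h at 37 C, followed by the reporter FRET read and then CellTiter-Glo, with luminescence recorded 30 min after reagent addition.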

[10] = qHTS assay for small molecule activators of the heat shock response signaling pathway (AID 743210; active = well fitted activation curve with a large enough effect in the signal ratio in the repeat runs, with a control signal flat, not every such curve was filed as active; the % refers to the signal ratio; note: series mostly up to about 63 µM)
Procedure, shortened: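 Heat shock element–beta-lactamase HeLa reporter cells; qHTS with compounds for 5 h at 37 C; detection by FRET substrate fluorescence after 2.5 h at RT.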

[11] = qHTS assay to identify small molecule agonists of the peroxisome proliferator-activated receptor delta (PPARd) signaling pathway - cell viability counter screen (AID 743211); note: nearly all actives have a fitted effect of over 55% in size
Procedure, shortened: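 PPARd-bla HEK293H cells (3000/well) were pre-incubated 5 h at 37 C, then exposed to compound for 17 h at 37 C. After 2 h with LiveBLAzer substrate, CellTiter-Glo was added to the same wells; luminescence read after 30 min at room temperature.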

[12] = target: Peroxisome proliferator-activated receptor delta (Homo sapiens) (UniProt Q03181); assay: qHTS assay to identify small molecule agonists of the peroxisome proliferator-activated receptor delta (PPARd) signaling pathway (AID 743212; calls by dose curve)
Chain of Peroxisome proliferator-activated receptor delta (Homo sapiens) (Q03181 whole entry, looked up): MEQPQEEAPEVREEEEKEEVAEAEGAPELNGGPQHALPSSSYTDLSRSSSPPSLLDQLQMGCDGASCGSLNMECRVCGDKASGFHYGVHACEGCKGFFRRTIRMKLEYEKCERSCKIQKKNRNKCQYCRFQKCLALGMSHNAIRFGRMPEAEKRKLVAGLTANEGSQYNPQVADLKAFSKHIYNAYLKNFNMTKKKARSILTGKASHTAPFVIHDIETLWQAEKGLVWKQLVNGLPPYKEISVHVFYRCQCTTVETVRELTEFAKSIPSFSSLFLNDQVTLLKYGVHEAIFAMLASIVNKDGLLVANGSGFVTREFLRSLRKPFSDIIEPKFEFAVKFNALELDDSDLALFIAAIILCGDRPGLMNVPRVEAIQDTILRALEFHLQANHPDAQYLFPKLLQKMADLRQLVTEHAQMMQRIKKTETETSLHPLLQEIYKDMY
Procedure, shortened: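 Beta-lactamase reporter read by fluorescence (LiveBLAzer B/G FRET, 2 h, room temperature). Test agents, in DMSO, incubated at 37 C with PPARd-bla HEK293H cells.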

[13] = qHTS assay to identify small molecule antagonists of the peroxisome proliferator-activated receptor delta (PPARd) signaling pathway - cell viability counter screen (AID 743213); note: nearly all actives have a fitted effect of over 50% in size
Procedure, shortened: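 Viability counter-screen, qHTS format: PPARd-bla HEK293H, L165041 300 nM final, 17 h compound exposure at 37 C, CellTiter-Glo luminescence after 30 min RT.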

[14] = target: Peroxisome proliferator-activated receptor delta (Homo sapiens) (UniProt Q03181); assay: qHTS assay to identify small molecule antagonists of the peroxisome proliferator-activated receptor delta (PPARd) signaling pathway (AID 743215; active = well fitted inhibition curve with a large enough effect in the signal ratio in the repeat runs, not every such curve was filed as active; the % refers to the signal ratio;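 note: cells stimulated with agonist L165041 at 300 nM final during compound exposure; series mostly up to about 62 µM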)
Procedure, shortened: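 Screen format: qHTS, antagonist mode. HEK293H PPARd-bla cells received compound and 300 nM L165041 (final), 17 h, 37 C. Beta-lactamase detected via FRET substrate fluorescence, 2 h, room temperature.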

[15] = qHTS assay to identify small molecule agonists of the farnesoid-X-receptor (FXR) signaling pathway - cell viability counter screen (AID 743218); note: nearly all actives have a fitted effect of over 45% in size
Procedure, shortened: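 Same-well cytotoxicity check on FXR-UAS-bla HEK 293T cells: 5 h attachment, 16 h compound at 37 C, CellTiter-Glo luminescence read at room temperature after 30 min.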

[16] = qHTS assay to identify small molecule antagonists of the farnesoid-X-receptor (FXR) signaling pathway - cell viability counter screen (AID 743221; active = well fitted cell-killing curve with a large enough effect in the repeat runs, not every such curve was filed as active; note: nearly all actives have a fitted effect of over 50% in size)
Procedure, shortened: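 GeneBLAzer FXR-UAS-bla HEK 293T cells, compound plus chenodeoxycholic acid (50 uM final), 16 h at 37 C. CellTiter-Glo added to the same wells after the beta-lactamase read; luminescence read after 30 min at room temperature as viability.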

[17] = target: Vitamin D3 receptor (Homo sapiens) (UniProt P11473); assay: qHTS assay to identify small molecule agonists of the vitamin D receptor (VDR) signaling pathway (AID 743222; calls by dose curve)
Chain of Vitamin D3 receptor (Homo sapiens) (P11473 whole entry, looked up): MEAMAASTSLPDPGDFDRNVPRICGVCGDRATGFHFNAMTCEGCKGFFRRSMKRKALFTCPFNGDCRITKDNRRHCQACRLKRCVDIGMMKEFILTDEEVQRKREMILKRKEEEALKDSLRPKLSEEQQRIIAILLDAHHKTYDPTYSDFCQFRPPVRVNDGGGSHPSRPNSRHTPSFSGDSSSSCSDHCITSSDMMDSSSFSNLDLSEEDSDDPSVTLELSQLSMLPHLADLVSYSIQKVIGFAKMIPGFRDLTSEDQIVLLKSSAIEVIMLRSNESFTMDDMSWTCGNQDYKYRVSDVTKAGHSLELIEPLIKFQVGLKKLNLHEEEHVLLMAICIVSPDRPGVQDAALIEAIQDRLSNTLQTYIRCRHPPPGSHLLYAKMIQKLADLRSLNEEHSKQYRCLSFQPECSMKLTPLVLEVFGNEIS
Procedure, shortened: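 Using LiveBLAzer B/G FRET detection, agonism was scored in VDR-bla cells exposed overnight (16 h, 37C) to DMSO-dissolved compounds; substrate incubation was 2 h at room temperature.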

[18] = target: Vitamin D3 receptor (Homo sapiens) (UniProt P11473); assay: qHTS assay to identify small molecule antagonists of the vitamin D receptor (VDR) signaling pathway (AID 743223; active = well fitted inhibition curve with a large enough effect in the signal ratio in the repeat runs, not every such curve was filed as active; the % refers to the signal ratio)
Procedure, shortened: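 VDR-bla cells were treated with compound plus 3 nM final 1alpha,25-dihydroxyvitamin D3 for 16 h at 37C. Beta-lactamase reporter read by B/G FRET substrate fluorescence after 2 h at room temperature. qHTS format.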

[19] = target: Bile acid receptor (Homo sapiens) (UniProt Q96RI1); assay: qHTS assay to identify small molecule antagonists of the farnesoid-X-receptor (FXR) signaling pathway (AID 743217; active = well fitted inhibition curve with a large enough effect in the signal ratio in the repeat runs, not every such curve was filed as active; the % refers to the signal ratio)
Chain of Bile acid receptor (Homo sapiens) (Q96RI1 whole entry, looked up): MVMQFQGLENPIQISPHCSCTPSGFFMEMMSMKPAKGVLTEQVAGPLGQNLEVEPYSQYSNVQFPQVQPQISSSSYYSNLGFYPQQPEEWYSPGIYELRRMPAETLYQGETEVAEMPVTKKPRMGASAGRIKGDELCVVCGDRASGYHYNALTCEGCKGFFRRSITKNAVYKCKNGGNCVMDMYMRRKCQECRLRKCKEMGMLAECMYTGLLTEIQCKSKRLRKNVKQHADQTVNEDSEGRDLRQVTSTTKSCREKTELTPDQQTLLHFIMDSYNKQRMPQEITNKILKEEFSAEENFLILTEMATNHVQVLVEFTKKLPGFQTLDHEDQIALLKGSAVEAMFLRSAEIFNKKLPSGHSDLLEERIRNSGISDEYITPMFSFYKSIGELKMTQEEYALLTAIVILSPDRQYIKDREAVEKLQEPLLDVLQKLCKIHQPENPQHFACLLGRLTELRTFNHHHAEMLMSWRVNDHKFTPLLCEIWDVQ
Procedure, shortened: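 Quantitative HTS, beta-lactamase reporter format: FXR-UAS-bla HEK 293T cells co-treated 16 h at 37 °C with compounds and 50 uM final chenodeoxycholic acid, then read by B/G FRET fluorescence.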

[20] = target: Bile acid receptor (Homo sapiens) (UniProt Q96RI1); assay: qHTS assay to identify small molecule agonists of the farnesoid-X-receptor (FXR) signaling pathway (AID 743220; active = well fitted activation curve with a large enough effect in the signal ratio in the repeat runs, not every such curve was filed as active; the % refers to the signal ratio)
Procedure, shortened: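 FXR-UAS-bla HEK 293T cells carrying a UAS-driven beta-lactamase reporter were plated for 5 h at 37C/5% CO2, then exposed to DMSO-dissolved Tox21 10K compounds for 16 h at 37C. A LiveBLAzer B/G FRET substrate was loaded for 2 h at room temperature before fluorescence reading.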

Measured: Potency

CCCC(C)(COC(N)=O)COC(N)=O
not listed: [19] | [20]
inactive: all other assays above

Cc1ccc2c(c1)C1CN(C)CCC1N2 (configuration not stated)
not listed: [16]
inactive: all other assays above

O=S1(=O)OCCO1
not listed: [19]
inactive: all other assays above

C=C(C)[C@H]1CN[C@H](C(=O)O)[C@H]1CC(=O)O
not listed: [12] | [19] | [20]
inactive: all other assays above

C=CCN1CC[C@]23CCCC[C@H]2[C@H]1Cc1ccc(O)cc13
not listed: [12] | [14]
inactive: all other assays above

CCOP(=O)(CN(CCO)CCO)OCC
not listed: [7] | [19] | [20]
inactive: all other assays above

CCN(CC)C1CCCCC1
not listed: [12]
inactive: all other assays above

CC[C@H](N)c1ccccc1
not listed: [11] | [12] | [14] | [19] | [20]
inactive: all other assays above
